Source: PubChem BioAssay (National Center for Advancing Translational Sciences (NCATS))
ELG1 DNA repair: ELG1-dependent DNA repair inhibition | HEK293T ELG1-luciferase reporter, luminescence, 16 h; DNA damage induced by 5-fluorouridine | Potency, µM (highest dose often 46.1 µM), for the others: at the highest dose activity change, negative = inhibition, most hits filed as inhibitors | hit rate 2.3% among 330,000 | AID 504467; further: potency means the concentration at half of the fitted maximal effect; nearly all actives have a fitted effect of over 55% in size
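Step one: seed 2,000 cells per well. Step two: pin-transfer compound or DMSO alongside 5-fluorouridine. Step three: incubate 16 hr, 37 °C, 5% CO2. Step four: add ONE-Glo, wait 30 min, read luminescence.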
IL-1B inflam inh: inflammasome signaling inhibition, IL-1 beta readout | AID 743279 | hit rate 4.7% among 360,000 | THP-1 LPS/ATP IL-1B secretion, AlphaLISA, 16 h; hits give low values | activity change, % at 57.5 µM; in the data active means activity change below about -50%; inconclusive means mostly about -30% to -49%
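THP-1 cells pretreated 1 hr with compounds (up to 57.5 uM final), then stimulated with LPS (250 ng/mL final) plus ATP (1.25 mM final); secreted IL-1B measured by AlphaLISA after 16 hr, decreased signal indicating inhibition.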
TDP1 cell CPT: growth inhibition of DT40 Tdp1-/-;hTDP1 cells with camptothecin (screen for TDP1 inhibitors) | chicken DT40 Tdp1-/-;hTDP1 cells + 20 nM CPT, ATP luminescence, 48 h | Potency, µM (series often up to 46.2 µM), without a hit: at the top dose activity change, negative = growth inhibition, hits mostly inhibitors | hit rate 12% among 420,000; further: potency means the concentration at half of the fitted maximal effect; nearly all actives have a fitted effect of over 55% in size
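Chicken DT40 Tdp1-/- cells complemented with human TDP1, 400 cells/well, exposed to compounds plus 20 nM camptothecin for at least 48 h at 37 C; viability read as ATP content by CellTiter-Glo luminescence.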
VP16 counter: Gal4-VP16 reporter inhibition counter-screen; hit rate 3.5% among 310,000; Drosophila S2 Gal4-VP16 UAS-luciferase, luminescence, 20 h; Potency, µM (highest dose often 53.6 µM), without a hit: at the highest dose activity, negative = inhibition, hits mostly inhibitors; AID 2546;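 further: Gal4-VP16 expression switched on by copper sulfate through the metallothionein promoter; potency means the concentration at half of the fitted maximal effect; nearly all actives have a fitted effect of over 50% in size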
RORgamma inh: ROR gamma (mouse) transcription inhibition | P51450 | Drosophila S2 Gal4-RORgamma UAS-luciferase reporter, 20 h | Potency, µM (series often up to 53.6 µM), for the others: at the highest dose activity change, negative = inhibition, actives largely listed as inhibitors | hit rate 5.4% among 310,000 | AID 2551; further: potency means the concentration at half of the fitted maximal effect; nearly all actives have a fitted effect of over 60% in size
Target sequence (P51450 whole entry, looked up, the tested form may be a part): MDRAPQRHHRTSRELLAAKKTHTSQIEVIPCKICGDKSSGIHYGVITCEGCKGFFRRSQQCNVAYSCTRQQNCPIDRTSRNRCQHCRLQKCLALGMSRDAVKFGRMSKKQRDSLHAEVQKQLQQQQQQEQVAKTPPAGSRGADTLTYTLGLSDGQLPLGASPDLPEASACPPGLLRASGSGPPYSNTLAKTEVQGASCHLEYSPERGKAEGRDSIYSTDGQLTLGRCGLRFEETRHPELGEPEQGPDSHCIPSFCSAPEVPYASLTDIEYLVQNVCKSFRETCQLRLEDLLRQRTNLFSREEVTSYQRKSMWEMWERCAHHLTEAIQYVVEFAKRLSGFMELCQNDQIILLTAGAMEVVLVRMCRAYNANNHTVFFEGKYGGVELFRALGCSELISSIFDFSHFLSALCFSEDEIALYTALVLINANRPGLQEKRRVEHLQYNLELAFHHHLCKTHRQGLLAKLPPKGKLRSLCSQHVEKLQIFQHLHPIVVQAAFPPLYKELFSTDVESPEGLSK
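Using a luciferase readout, inhibitors were identified by reduced reporter activity in Drosophila cells coexpressing a copper-inducible Gal4–ROR gamma fusion and UAS-driven Photinus luciferase, incubated 20 hr after 700 uM copper sulfate.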
DT40 TDP1 no CPT: qHTS for Inhibitors of human tyrosyl-DNA phosphodiesterase 1 (TDP1): qHTS in cells in absence of CPT. DT40 Tdp1-/- hTDP1 cells, no CPT, ATP luminescence, 48 h. Potency, µM (top dose mostly 46.2 µM), for the others: at the top dose activity change, negative = growth inhibition, hits mostly inhibitors. hit rate 15% among 420,000. AID 686978, 2013; further: potency means the concentration at half of the fitted maximal effect; nearly all actives have a fitted effect of over 55% in size
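Growth of hTDP1-complemented DT40 Tdp1-knockout cells is measured by ATP luminescence after at least 48 hr compound exposure at 37 °C, with DMSO substituting for the 20 nM CPT used in the parallel screen.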
An asterisk follows results filed as active; ? = inconclusive; . = no result given; [ ] = another dose, or the depositor's remark. Rows were chosen to be rich in hits. Some 21% of all compounds tested hit in one or more screens of this group. Unless noted, the call rests on the fitted dose curve; in most records, active means well fitted curve in the direction sought with a large enough effect; inconclusive means small, poorly fitted or top-dose-only effect, or another doubt; inactive means no such curve, though single readings can be large; an effect the other way counts as inactive or inconclusive. On the % scale 0 is the no-effect control and ±100 the full control effect.

SMILES	ELG1 DNA repair	IL-1B inflam inh	TDP1 cell CPT	VP16 counter	RORgamma inh	DT40 TDP1 no CPT
COc1ccc(/C=N/n2cnn(Cc3ccccc3Cl)c2=S)cc1OC	?	-54.6*	?	?	21.5%	?
COc1ccc(C(=O)COC(=O)c2ccc3c(c2)NC(=O)CS3)c(OC)c1	?	13.9	?	.	.	?
CCN1C(=O)CSc2ccc(C(=O)NC3CCCCC3)cc21	-12.1%	12.0	35.5µM*	-6.9%	40.4%	20µM*
CN(C)CCCN(C(=O)c1cc2ccccc2oc1=O)c1nc2c(F)cccc2s1	?	-20.8	-8.6%	-5.1%	3.7%	-25.8%
COCc1nnc(NC(=O)c2ccc(S(=O)(=O)N3CCCCCC3)cc2)o1	?	15.4	-29.1%	0.282µM*	2.24µM*	?
CCOc1ccc2nc(NC(=O)c3ccc(C)o3)sc2c1	.	-30.0	?	.	.	18.4µM*
COc1cn(CC(=O)Nc2cccc(C)c2)c(CN2CCCCC2)cc1=O	.	.	-6.0%	.	.	-14.5%
O=S(=O)(c1cc(C(F)(F)F)ccc1Cl)N1CCCCCC1	0.0%	-3.5	-8.9%	-2.6%	-6.4%	-17.2%
COc1cc(Nc2ccc(S(=O)(=O)N3CCN(C)CC3)cc2[N+](=O)[O-])cc(OC)c1	13.4%	-28.6	?	.	.	?
CCN(C(=O)c1cc2cc3ccc(OC)cc3nc2o1)c1cccc(C)c1	.	.	23.1µM*	.	.	16.4µM*
COc1ccccc1N1CCN(C(=O)c2ccc(-c3nc4ccccc4s3)o2)CC1	?	12.7	23.1µM*	.	.	16.4µM*
CCCCn1c(N)c(N(CCOC)C(=O)c2cccc(S(=O)(=O)N(CC)c3ccccc3)c2)c(=O)[nH]c1=O	18.2%	13.9	-2.0%	.	.	?
C=CC[C@@H](CC(=O)N(CCO)Cc1ccccc1)C(=O)N[C@H](COC(=O)[C@@H](CC=C)CC(=O)OC(C)(C)C)Cc1c[nH]c2ccccc12	18.3µM*	-55.7*	18.4µM*	.	.	23.1µM*
Cc1nn(C)cc1CN1CCCC(C(=O)c2ccc(-c3ccccc3)c(F)c2)C1 (stereo not drawn)	-22.9%	-57.1*	18.4µM*	2.0%	28.8%	18.4µM*
CN1CCCCC1(C)C(=O)NCc1cc(Cl)ccc1F (stereo not drawn)	.	10.7	4.6%	.	.	3.8%
COc1ccc(OCC(=O)NCC(c2ccc(Cl)cc2)N2CCCCC2)cc1 (stereo not drawn)	.	.	20.6µM*	.	.	?
Cc1cc(C)c(C)c(S(=O)(=O)N2CCN(c3ccccn3)CC2)c1C	5.4%	10.9	-23.3%	5.6%	-14.8%	-4.7%
O=C(CN1CCN(c2ccccc2F)CC1)c1ccc(O)c(O)c1	-8.3%	79.8	23.1µM*	-3.3%	9.1%	10.3µM*
COCCCN(Cc1cc(OC)c(OC)c(OC)c1)C(=S)Nc1cccc(SC)c1	.	5.9	16.4µM*	.	.	8.2µM*
O=C(Nc1ccc(Oc2ncnc3cc(Cl)ccc23)nc1)c1cccs1	?	1.5	-17.4%	2.9%	-29.6%	-28.1%
O=C(NC1CCCCC1)C(c1ccccc1F)n1c(=O)c(-c2ccco2)nc2ccccc21 (stereo not drawn)	.	-2.8	?	.	.	16.4µM*
O=C(NC(=S)N1CCc2ccccc21)C1CCC1	14.7%	42.2	-3.5%	?	2.82µM*	-15.5%
COc1ccc(-c2nc3nc(C)cc(Nc4ccc(C(C)=O)cc4)n3n2)cc1	.	.	?	.	.	14.6µM*
COc1ccc(N2CCN(C(=O)CCc3c(C)nc4cc(-c5ccc(OC)cc5OC)nn4c3C)CC2)cc1	.	.	20.6µM*	.	.	16.4µM*
COc1cc2cc(/C=C/C(=O)c3ccco3)c(Cl)nc2cc1OC	8.6%	35.0	4.11µM*	7.94µM*	?	4.61µM*
SMILES	ELG1 DNA repair	IL-1B inflam inh	TDP1 cell CPT	VP16 counter	RORgamma inh	DT40 TDP1 no CPT
COC(=O)[C@]12CCCCC=C1N(Cc1ccco1)C(=O)[C@H](CC(=O)NCc1cccs1)C2	.	3.1	?	.	.	23.1µM*
CC(C)CN1C(=O)c2ccc(C(=O)Nc3ccc(OCC(=O)O)cc3)cc2C1=O	10.6%	-7.9	-5.7%	-8.5%	-8.2%	-1.2%
CN1CCN(CCC(=O)N2c3ccccc3Sc3ccc(Cl)cc32)CC1	-0.7%	-27.8	?	-6.6%	?	?
Cc1ccc(C)c(N2CCN(C(=O)CCn3c(=O)c4cccn4c4cccnc43)CC2)c1	.	.	?	.	.	20.6µM*
O=C1CCN(Cc2cccc(C(F)(F)F)c2)CCN1Cc1ccccn1	.	.	4.0%[9.04 µM]	.	.	-7.6%
CC(=O)c1ccc(OC(C)c2nc3ccccc3s2)cc1 (stereo not drawn)	?	55.6	-5.9%	22.7%	?	?
CC[C@H](C)[C@H](NC(=O)[C@H](Cc1ccc(O)cc1)NC(=O)[C@@H](NC(=O)[C@H](CCCNC(=N)N)NC(=O)[C@@H](N)CC(=O)O)C(C)C)C(=O)N[C@@H](Cc1cnc[nH]1)C(=O)N1CCC[C@H]1C(=O)N[C@@H](Cc1ccccc1)C(=O)N[C@@H](Cc1cnc[nH]1)C(=O)N[C@@H](CC(C)C)C(=O)N[C@@H](CC(C)C)C(=O)N[C@H](C(=O)N[C@@H](Cc1ccc(O)cc1)C(=O)N[C@@H](CO)C(=O)O)C(C)C	.	.	.	-10.8%	13.0%	.
CCC1=Nc2cc(C(=O)NCCCOC(C)C)ccc2Sc2ccccc21	?	11.9	?	8.9%	-0.7%	?
O=C(Cc1ccc(Cl)cc1Cl)Nc1ccncc1Cl	?	-25.5	5.17µM*	5.62µM*	-35.5%	1.84µM*
Cc1cnc(CNc2nc(-c3cccc(NS(C)(=O)=O)c3)nc3ccccc23)cn1	.	.	-0.7%	1.6%	-11.3%	-7.7%
COc1cccc(CN(C)CC(=O)Nc2sc3c(c2C#N)CCC3)c1OC	11.6µM*	-2.7	-18.6%	4.7%	1.3%	8.7%
Cc1ccc(C(=O)Nc2cccc(C(=O)O)c2)cc1	?	10.5	-26.5%	17.8µM*	5.01µM*	-15.1%
Cn1nc(C(C)(C)C)cc1C(=O)N1CCCCC1c1cc(C(=O)NCc2ccc(F)cc2)no1 (stereo not drawn)	.	-17.2	20.6µM*	.	.	13µM*
COc1ccc(Cc2noc(CN(C)Cc3ccc(-n4cccn4)cc3)n2)cc1OC	?	-14.7	?	-3.2%	25.1%	20.6µM*
COc1cc(OC)c(C(=O)N2CCN(c3ccccn3)CC2)cc1OC	-1.5%	67.7	-7.1%	.	.	4.8%
